Holding throughout (set-up): scale not given: direction of the effect not stated beside the values
In assay [1] the target is Protein translocase subunit SecA (Escherichia coli (strain K12)) (UniProt P10408). Briefly: Assay to Identify E. coli SecA ATPase Inhibitors. It is filed as functional. As to conditions: 30 µM.
Assay [2] has as its target T1, Ubiquitin-activating enzyme e1, putative (Leishmania donovani (strain BPK282A1)) (UniProt E9BSI1).
T1 sequence (whole entry): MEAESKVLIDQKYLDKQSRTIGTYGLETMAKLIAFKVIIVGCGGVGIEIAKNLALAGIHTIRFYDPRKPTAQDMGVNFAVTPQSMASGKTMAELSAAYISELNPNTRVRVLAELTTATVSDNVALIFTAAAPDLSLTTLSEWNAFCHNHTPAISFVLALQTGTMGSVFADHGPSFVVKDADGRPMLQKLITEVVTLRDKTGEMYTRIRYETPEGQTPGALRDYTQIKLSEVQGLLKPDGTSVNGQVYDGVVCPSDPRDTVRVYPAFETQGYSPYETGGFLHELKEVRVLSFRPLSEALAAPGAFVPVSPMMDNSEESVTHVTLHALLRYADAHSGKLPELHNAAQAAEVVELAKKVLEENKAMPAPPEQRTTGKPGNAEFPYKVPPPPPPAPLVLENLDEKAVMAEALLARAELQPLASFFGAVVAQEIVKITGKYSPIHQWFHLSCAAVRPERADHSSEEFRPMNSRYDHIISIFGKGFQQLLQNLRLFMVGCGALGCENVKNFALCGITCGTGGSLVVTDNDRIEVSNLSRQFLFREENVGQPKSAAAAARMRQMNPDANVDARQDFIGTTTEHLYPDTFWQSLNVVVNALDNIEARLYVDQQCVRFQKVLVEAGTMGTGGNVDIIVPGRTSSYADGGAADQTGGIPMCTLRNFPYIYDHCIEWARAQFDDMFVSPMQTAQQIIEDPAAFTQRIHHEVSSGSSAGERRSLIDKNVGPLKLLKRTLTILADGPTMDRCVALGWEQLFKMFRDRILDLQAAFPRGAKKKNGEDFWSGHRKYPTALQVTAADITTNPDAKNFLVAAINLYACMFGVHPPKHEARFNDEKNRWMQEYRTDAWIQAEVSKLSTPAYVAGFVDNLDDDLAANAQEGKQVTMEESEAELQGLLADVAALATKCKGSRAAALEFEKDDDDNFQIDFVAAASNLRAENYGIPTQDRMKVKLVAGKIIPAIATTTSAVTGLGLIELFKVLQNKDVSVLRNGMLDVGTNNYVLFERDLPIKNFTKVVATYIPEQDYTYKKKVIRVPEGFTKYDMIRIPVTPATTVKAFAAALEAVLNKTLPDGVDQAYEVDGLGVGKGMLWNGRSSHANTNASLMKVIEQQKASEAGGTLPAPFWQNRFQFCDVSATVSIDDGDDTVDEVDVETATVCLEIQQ
The assay is described as follows: Leishmania donovani Ubiquitin Activating Enzyme (LdE1). It counts as functional. To be noted: 30 µM.

Assay [3] has as its target AMP-activated protein kinase, AMPK (Homo sapiens) (UniProt P54646+O43741+P54619+Q9UGJ0+Q9Y478+Q13131+Q9UGI9). Briefly: AMP-dependent Kinase enzyme assay. An in vitro enzyme assay that detects ADP turnover that is directly proportional to AMPK activity. This uses naive AMPK that is activated during the assay with MK-8722. It is filed as functional. As to conditions: 30 µM.

Assay [4] addresses Sialic acid-binding Ig-like lectin 9 (Homo sapiens) (UniProt Q9Y336). The assay is described as follows: Hs-Siglec9 ALPHAscreen SOP 20170721. To be noted: 10 µM. (In Alpha technology, singlet oxygen from a donor bead excites a nearby acceptor bead.)
The next assay has as its system Trypanosoma cruzi. The assay is described as follows: Trypanosoma cruzi phosphomannomutase and mannose-1-phosphate guanylyltransferase assay. It counts as functional. To be noted: 10 µM.
Assay [5] concerns the target T2, Arginase-2, mitochondrial (Homo sapiens) (UniProt P78540).
T2 sequence (whole entry): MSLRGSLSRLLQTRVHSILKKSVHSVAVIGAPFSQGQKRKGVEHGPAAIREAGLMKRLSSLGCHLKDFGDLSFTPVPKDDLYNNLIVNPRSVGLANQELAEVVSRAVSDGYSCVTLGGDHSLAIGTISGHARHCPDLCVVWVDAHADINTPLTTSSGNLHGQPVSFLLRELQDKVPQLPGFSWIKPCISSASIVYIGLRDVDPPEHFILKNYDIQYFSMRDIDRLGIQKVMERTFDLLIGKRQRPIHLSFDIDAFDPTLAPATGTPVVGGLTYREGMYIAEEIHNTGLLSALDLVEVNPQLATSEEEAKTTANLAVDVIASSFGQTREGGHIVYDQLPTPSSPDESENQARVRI
The assay is described as follows: in vitro enzyme assay to detect the production of urea directly proportional to the activity of Arginase II. Further: in the data most compounds retested in dose-response had high values. It counts as functional. As to conditions: 33.3 µM.

For assay [6], the target named is T3, Proteasome subunit beta (Trypanosoma cruzi) (UniProt O96673).
T3 sequence (whole entry): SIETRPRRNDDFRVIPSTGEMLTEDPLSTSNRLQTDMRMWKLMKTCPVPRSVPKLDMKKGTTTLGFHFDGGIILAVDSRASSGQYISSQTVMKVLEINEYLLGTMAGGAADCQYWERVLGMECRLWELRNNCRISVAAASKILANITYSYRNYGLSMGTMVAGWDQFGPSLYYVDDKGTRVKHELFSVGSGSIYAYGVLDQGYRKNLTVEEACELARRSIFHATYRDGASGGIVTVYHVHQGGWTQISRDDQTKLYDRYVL
The assay is described as follows: Trypanosoma cruzi proteasome chymotrypsin-like activity (TcProtChymo) assay. Further: in the data most compounds retested in dose-response had high values. It is filed as functional. As to conditions: 9.37 µM.

The next assay is filed under the species Homo sapiens. The assay is described as follows: To identify inhibition of the IFN signalling (Jak-Stat) pathway via expression of an eGFP reporter gene under the control of an IFN-stimulated response element (ISRE) containing MxA promoter. As to conditions: 30 µM. It counts as functional.
Assay [7] addresses T4, Tyrosyl-tRNA synthetase, putative (Trypanosoma cruzi (strain CL Brener)) (UniProt Q4DSP6).
T4 sequence (whole entry): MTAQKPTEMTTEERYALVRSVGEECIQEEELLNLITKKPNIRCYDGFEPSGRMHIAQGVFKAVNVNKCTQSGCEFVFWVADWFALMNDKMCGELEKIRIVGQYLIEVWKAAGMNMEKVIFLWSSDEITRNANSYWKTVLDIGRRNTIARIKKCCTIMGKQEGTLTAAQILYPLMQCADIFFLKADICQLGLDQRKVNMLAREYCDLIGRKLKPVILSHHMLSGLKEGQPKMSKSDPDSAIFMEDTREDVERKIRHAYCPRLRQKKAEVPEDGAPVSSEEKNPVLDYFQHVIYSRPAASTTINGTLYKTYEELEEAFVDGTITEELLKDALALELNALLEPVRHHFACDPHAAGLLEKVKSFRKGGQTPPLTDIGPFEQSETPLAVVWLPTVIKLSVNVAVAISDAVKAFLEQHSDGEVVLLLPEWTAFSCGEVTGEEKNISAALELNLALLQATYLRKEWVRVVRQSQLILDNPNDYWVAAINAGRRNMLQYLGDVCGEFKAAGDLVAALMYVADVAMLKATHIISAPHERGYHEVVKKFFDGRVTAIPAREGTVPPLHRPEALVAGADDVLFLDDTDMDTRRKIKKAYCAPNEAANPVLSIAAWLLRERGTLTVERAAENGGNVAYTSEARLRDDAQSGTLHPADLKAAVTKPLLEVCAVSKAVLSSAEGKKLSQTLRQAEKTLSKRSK
Briefly: Trypanosoma cruzi tyrosyl tRNA synthetase (TcYRS) _High Tyrosine SOP. Further: in the data most compounds retested in dose-response had high values. It is filed as functional. To be noted: 30 µM.

Assay [8] has as its target T4, Tyrosyl-tRNA synthetase, putative (Trypanosoma cruzi (strain CL Brener)). Briefly: Trypanosoma cruzi tyrosyl tRNA synthetase (TcYRS) SOP. As to conditions: 30 µM. It counts as functional.
The target of assay [9] is Chromo domain-containing protein 1 (Saccharomyces cerevisiae (strain ATCC 204508 / S288c) (Baker's yeast)) (UniProt P32657). Briefly: ScCHD-1 Enzyme Inhibition Assay. Further: in the data most compounds retested in dose-response had high values. It is filed as functional. As to conditions: 30 µM.

Structures are written as SMILES. For some of these results: Entries with a potency or affinity are not part of this list.

The record followed here is ChEMBL document CHEMBL3988442, “University of Dundee, Small-Polar-MMV Screening Library” (2021).

Sialic acid-binding Ig-like lectin 9 (Homo sapiens), sequence (Q9Y336 whole entry): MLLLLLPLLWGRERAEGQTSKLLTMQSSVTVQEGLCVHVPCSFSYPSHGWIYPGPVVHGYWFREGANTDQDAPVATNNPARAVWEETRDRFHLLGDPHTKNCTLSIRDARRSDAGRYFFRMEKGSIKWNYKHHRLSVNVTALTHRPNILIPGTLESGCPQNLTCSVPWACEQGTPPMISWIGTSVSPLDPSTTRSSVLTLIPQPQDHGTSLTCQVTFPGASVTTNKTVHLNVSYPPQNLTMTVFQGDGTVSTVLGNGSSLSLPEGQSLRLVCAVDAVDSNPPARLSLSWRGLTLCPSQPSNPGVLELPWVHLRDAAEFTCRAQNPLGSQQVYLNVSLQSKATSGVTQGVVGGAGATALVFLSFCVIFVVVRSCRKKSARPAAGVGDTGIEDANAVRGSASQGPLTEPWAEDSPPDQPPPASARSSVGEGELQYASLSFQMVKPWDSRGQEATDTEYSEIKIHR
Chromo domain-containing protein 1 (Saccharomyces cerevisiae (strain ATCC 204508 / S288c) (Baker's yeast)), sequence (P32657 whole entry, the tested form may be a part): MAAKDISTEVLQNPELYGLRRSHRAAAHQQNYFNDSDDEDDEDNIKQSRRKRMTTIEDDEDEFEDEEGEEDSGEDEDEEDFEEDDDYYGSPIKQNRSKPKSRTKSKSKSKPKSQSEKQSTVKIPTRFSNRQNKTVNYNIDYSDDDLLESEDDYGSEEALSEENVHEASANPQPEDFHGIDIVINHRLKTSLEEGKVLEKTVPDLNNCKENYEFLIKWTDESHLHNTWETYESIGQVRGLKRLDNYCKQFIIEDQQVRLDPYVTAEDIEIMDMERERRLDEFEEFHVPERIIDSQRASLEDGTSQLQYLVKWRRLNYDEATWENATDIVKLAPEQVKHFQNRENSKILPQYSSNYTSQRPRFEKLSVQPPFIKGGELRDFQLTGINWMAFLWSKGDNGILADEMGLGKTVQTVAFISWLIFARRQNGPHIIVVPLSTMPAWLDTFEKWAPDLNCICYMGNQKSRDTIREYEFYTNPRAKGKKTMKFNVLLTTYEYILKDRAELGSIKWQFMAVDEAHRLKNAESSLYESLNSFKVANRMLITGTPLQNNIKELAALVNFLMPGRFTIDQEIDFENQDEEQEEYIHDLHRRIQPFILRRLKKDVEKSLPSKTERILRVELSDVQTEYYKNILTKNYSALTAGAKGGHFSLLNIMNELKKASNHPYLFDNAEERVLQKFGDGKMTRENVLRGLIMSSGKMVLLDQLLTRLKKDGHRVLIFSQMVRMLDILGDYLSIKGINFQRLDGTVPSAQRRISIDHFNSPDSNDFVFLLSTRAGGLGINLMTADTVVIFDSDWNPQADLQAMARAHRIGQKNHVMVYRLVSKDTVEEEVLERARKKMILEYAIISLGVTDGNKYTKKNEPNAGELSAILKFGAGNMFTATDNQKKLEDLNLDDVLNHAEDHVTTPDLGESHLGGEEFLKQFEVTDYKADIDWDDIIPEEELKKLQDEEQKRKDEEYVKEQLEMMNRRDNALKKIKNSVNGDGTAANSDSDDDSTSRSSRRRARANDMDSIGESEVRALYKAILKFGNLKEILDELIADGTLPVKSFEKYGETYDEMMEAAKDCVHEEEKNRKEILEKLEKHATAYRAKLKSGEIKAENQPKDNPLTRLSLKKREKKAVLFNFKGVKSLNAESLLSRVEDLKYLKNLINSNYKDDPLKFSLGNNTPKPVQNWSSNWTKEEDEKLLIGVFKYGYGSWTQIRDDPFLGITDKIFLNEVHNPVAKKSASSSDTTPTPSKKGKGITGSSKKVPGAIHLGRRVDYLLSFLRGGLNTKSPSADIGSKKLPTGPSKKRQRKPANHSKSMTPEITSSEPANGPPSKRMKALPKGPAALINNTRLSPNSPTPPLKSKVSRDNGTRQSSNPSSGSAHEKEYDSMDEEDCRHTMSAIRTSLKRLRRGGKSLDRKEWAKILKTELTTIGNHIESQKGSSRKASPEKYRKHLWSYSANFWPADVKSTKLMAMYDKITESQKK
Protein translocase subunit SecA (Escherichia coli (strain K12)), sequence (P10408 whole entry): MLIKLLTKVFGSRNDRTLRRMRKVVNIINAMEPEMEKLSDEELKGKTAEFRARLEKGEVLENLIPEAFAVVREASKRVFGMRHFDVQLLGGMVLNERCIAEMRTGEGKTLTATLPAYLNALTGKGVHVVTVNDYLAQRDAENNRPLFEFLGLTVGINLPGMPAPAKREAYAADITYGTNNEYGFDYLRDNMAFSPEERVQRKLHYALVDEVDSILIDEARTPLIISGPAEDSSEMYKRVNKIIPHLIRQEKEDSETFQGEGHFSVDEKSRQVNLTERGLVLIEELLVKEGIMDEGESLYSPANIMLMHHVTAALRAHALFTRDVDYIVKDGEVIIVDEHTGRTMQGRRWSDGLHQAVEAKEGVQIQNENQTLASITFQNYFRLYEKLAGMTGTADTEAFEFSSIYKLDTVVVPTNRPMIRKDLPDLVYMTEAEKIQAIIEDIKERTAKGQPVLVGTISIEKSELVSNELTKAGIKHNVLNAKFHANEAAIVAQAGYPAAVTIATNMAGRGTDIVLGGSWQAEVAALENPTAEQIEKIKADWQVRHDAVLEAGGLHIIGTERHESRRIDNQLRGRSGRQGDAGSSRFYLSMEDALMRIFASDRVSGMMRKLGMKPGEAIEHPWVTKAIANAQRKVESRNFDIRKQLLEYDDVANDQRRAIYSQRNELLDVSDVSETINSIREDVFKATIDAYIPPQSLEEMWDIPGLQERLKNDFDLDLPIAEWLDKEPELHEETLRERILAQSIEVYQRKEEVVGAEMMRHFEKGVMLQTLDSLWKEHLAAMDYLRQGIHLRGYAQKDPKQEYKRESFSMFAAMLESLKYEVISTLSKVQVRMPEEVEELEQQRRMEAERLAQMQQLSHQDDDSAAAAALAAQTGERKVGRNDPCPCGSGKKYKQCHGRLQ

Take `CN(C)CCNC(=O)c1ccc(OC2CCN(S(C)(=O)=O)CC2)c(Cl)c1`: the Percent Effect in assay [1] is -6.99%; in assay [2], 18.9%; in assay [3], -3.92%; in [4], 19.3%; in the assay with Trypanosoma cruzi, 8.5%; in assay [5], 3.23%. In addition, the Percent Effect in assay [6] was 13.8%; in the assay listed under Homo sapiens, -5.52%; in [7], 7.53%; in assay [8], 21%; in assay [9] it was -4.57%.

`OCCC1CN(C2CCC2)CCN1C1CCCC1` (stereo unspecified): the Percent Effect in assay [1] was -3.14%; in [2], -1.39%; in assay [3], -6.25%; in [4] it was -1.98%; with Trypanosoma cruzi, 7.87%; in assay [5], -1.77%. The Percent Effect in [6] was 2.28%; in the assay filed under Homo sapiens, -37%; in assay [7], 1.05%; in assay [8], 7.69%; in assay [9], 3.1%.

Take `Cn1nccc1-c1ccc2nc(C3CCN(CCO)CC3)nn2c1`: the Percent Effect in [1] was -3.12%; in [2], 13.3%; in assay [3], 0.376%; in assay [4], 3.71%; in the assay on Trypanosoma cruzi, 1.35%; in assay [5], -54.7%. The Percent Effect in [6] is 13.5%; in the assay filed under Homo sapiens it was 3.01%; in assay [7] it was 5.21%; in [8], 22.5%; in assay [9] it was -7.82%.

`CCNC(=O)N(C)C(c1cccc(F)c1)c1ccccn1` (stereo unspecified): the Percent Effect in [1] was -4.06%; in assay [2], 2.6%; in assay [3], 8.62%; in assay [4], 13%; in the assay on Trypanosoma cruzi, 5.43%; in assay [5], -2.49%. Also, the Percent Effect in [6] is 9.46%; in the assay listed under Homo sapiens, 21.3%; in assay [7] it was 7.77%; in assay [8] it was 21.9%; in assay [9], -6.09%.

In the case of `Cc1ccc(C2CCCCCN2Cc2cn(C)nc2C)cc1` (stereo unspecified), the Percent Effect in [1] was -2.53%; in [2], 5.2%; in [3] it was 1.3%; in [4], 6.91%; in the assay with Trypanosoma cruzi, 4.83%; in [5], 1.94%. Also, the Percent Effect was 5.92% in [6]; -15% in the assay filed under Homo sapiens; 8.47% in [7]; 19.2% in assay [8]; -11.2% in assay [9].

On to `Cn1cc(C[C@H]2[C@@H](O)CCN2C(=O)C2CC=CC2)cn1`, for which the Percent Effect in assay [1] was -1.02%; in assay [2] it was 7.79%; in assay [3], 8.48%; in [4] it was -3.96%; in the assay on Trypanosoma cruzi it was 0.69%; in assay [5], 12.3%. The Percent Effect is 17.8% in assay [6]; 26.4% in the assay filed under Homo sapiens; 1.06% in assay [7]; 14.1% in assay [8]; -9.76% in assay [9].

For `O=C(CCc1ccsc1)N1CCC(Cc2ccc(CO)cc2)C1` (stereo unspecified), the Percent Effect in [1] was 2.19%; in assay [2], 4.17%; in assay [3] it was -0.478%; in assay [4] it was -3.78%; with Trypanosoma cruzi it was -6.9%; in assay [5], 3.53%. For the same compound, the Percent Effect in assay [6] is 12.5%; in the assay filed under Homo sapiens it was -1.24%; in assay [7] it was 3.16%; in assay [8], 7.69%; in [9], -1.32%.

Consider `O=C(CC1CCCCC1)N1CCN(C(=O)NCc2ccccn2)CC1`, for which the Percent Effect in [1] is -3.1%; in assay [2], 10.4%; in assay [3], 1.16%; in assay [4], -0.668%; in the assay with Trypanosoma cruzi, 1.86%; in assay [5], 1.05%. Moreover, the Percent Effect is 6.39% in assay [6]; -4.56% in the assay filed under Homo sapiens; 4.76% in assay [7]; -16.5% in [8]; -15% in assay [9].

Turning to `Fc1ccc(CN2CCCC(c3nnc(-c4cnccn4)o3)C2)cc1F` (stereo unspecified), the Percent Effect in [1] is -9.81%; in assay [2], 14.9%; in assay [3], -1.12%; in [4], 9.24%; in the assay with Trypanosoma cruzi, -0.198%; in assay [5] it was -3.02%. Besides, the Percent Effect is 12% in assay [6]; 1.34% in the assay filed under Homo sapiens; 6.45% in assay [7]; 14.3% in assay [8]; -26.6% in [9].

Take `NC(=O)c1cnn2c1NCC(CNCCCOc1ccccc1F)C2` (stereo unspecified): the Percent Effect was -2.54% in [1]; 5.26% in assay [2]; 0.424% in [3]; 14.6% in assay [4]; 3.38% in the assay on Trypanosoma cruzi; -1.15% in assay [5]. For the same compound, the Percent Effect in assay [6] is 0.167%; in the assay filed under Homo sapiens, 2.29%; in assay [7] it was 9.31%; in assay [8] it was 12.2%; in [9] it was -10.9%.

As to `Cc1ccc(CC(=O)N2CCCC(c3cc(C)[nH]n3)C2)cn1` (stereo unspecified), the Percent Effect in assay [1] was -4.35%; in assay [2] it was 13.5%; in [3], -1.96%; in [4], 17.6%; with Trypanosoma cruzi, 5.66%; in assay [5], -4.25%. For the same compound, the Percent Effect in assay [6] was 3.77%; in the assay filed under Homo sapiens, 12.1%; in [7] it was 3.96%; in assay [8], 15.8%; in [9], -0.933%.
